The panel holds about 79,000 compounds, 15% with a hit somewhere; the sample as a whole holds those more often. Active and inactive are the calls of the source. No stated cut-off is given here; in the data, active means growth inhibition above about 70%; inactive means the rest.
Assays:
[1] = NCI Yeast Anticancer Drug Screen. Data for the rad50 strain (AID 155);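 further: 0% = growth of vehicle-only cultures of the same strain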; conditions: S. cerevisiae rad50 strain growth inhibition, active compounds read high
How it was run: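 A DNA repair-deficient yeast mutant serves as the test organism; compound-induced growth inhibition is calculated against vehicle-treated cells.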

[2] = NCI Yeast Anticancer Drug Screen. Data for the mec2-1 strain (AID 157); conditions: S. cerevisiae mec2-1 strain, active compounds read high
How it was run: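 mec2-1 yeast strain, carrying an alteration in DNA damage repair or cell cycle control, was exposed to compounds; growth inhibition was measured relative to vehicle-treated controls.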

[3] = NCI Yeast Anticancer Drug Screen. Data for the sgs1 mgt1 strain (AID 161);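 further: 0% = growth of cultures given vehicle only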; conditions: S. cerevisiae sgs1 mgt1 strain, active compounds read high
How it was run: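 This yeast growth screen uses a strain with defined DNA-repair lesions; compound-treated growth is compared with vehicle-treated growth.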

[4] = NCI Yeast Anticancer Drug Screen. Data for the cln2 rad14 strain (AID 165);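 further: 0% = growth equal to vehicle treated cultures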; conditions: S. cerevisiae cln2 rad14 strain, active compounds read high
How it was run: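 Yeast carrying cln2 and rad14 alterations (cell cycle control and DNA damage repair) were exposed to compounds. Growth inhibition was measured against vehicle-treated controls.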

[5] = NCI Yeast Anticancer Drug Screen. Data for the bub3 strain (AID 167); conditions: S. cerevisiae bub3 mutant strain, active compounds read high
How it was run: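 Inhibition values come from growth of compound-treated mutant yeast normalised to vehicle-treated controls.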

[6] = NCI Yeast Anticancer Drug Screen. Data for the mlh1 rad18 strain (AID 175); conditions: S. cerevisiae mlh1 rad18 strain growth inhibition, active compounds read high
How it was run: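 Growth inhibition of the yeast strain was measured after compound exposure and expressed relative to vehicle-treated controls. The strain carries defined defects in DNA damage repair.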

[7] = at 5.0 µM (retest, dose inferred, filed as 0.5)
[8] = at 50.0 µM (retest, dose inferred, filed as 5.0)

Measured: growth inhibition

O=C(Cc1ccccc1)OC(C(=O)c1ccccc1)c1ccccc1 (configuration not stated)
inactive: [1]; [7] 4% | [1]; at 50.0 µM -15.7% | [2]; [7] 7% | [2]; at 50.0 µM 10.3% | [3]; [7] 3% | [3]; at 50.0 µM -0.1% | [4]; [7] 2% | [4]; at 50.0 µM -12.3% | [5]; [7] 20% | [6]; [7] 4% | [6]; at 50.0 µM -3.1%
active: [1]; [8] 94% | [2]; [8] 95% | [3]; [8] 93% | [4]; [8] 90% | [5]; [8] 92% | [5]; at 50.0 µM 72.2% | [6]; [8] 92%

Sc1c(Br)cc(Br)cc1Br.[Ag]
active: [1]; [8] 99% | [2]; [8] 100% | [3]; [8] 99% | [3]; at 50.0 µM 72.4% | [4]; [8] 99% | [5]; [8] 100% | [6]; [8] 99%
inactive: [1]; [7] 7% | [1]; at 50.0 µM 31.6% | [2]; [7] 6% | [2]; at 50.0 µM 30.9% | [3]; [7] 26% | [4]; [7] 6% | [4]; at 50.0 µM 14.6% | [5]; [7] -1% | [5]; at 50.0 µM 30.7% | [6]; [7] 19% | [6]; at 50.0 µM 59.5%

CCCCCCCCCCCCCCCC(=O)N1CCOCC1
active: [1]; [8] 94% | [2]; [8] 97% | [3]; [8] 98% | [5]; [8] 98% | [6]; [8] 93%
inactive: [1]; [7] -4% | [1]; at 50.0 µM 31.4% | [2]; [7] -5% | [2]; at 50.0 µM 31.8% | [3]; [7] -4% | [3]; at 50.0 µM -13.7% | [4]; [7] 1% | [4]; [8] 62% | [4]; at 50.0 µM -64.8% | [5]; [7] -8% | [5]; at 50.0 µM 21.2% | [6]; [7] 17% | [6]; at 50.0 µM 28.1%

CCSSC12CCCN1C(=O)C(C)N(C)C2=O (configuration not stated)
active: [1]; [8] 79% | [1]; at 50.0 µM 77.6% | [2]; [8] 81% | [6]; [8] 84%
inactive: [1]; [7] 1% | [2]; [7] 9% | [2]; at 50.0 µM 16.4% | [3]; [7] 7% | [3]; [8] 49% | [3]; at 50.0 µM 11.6% | [4]; [7] 11% | [4]; [8] 58% | [4]; at 50.0 µM -61.4% | [5]; [7] 0% | [5]; [8] 53% | [5]; at 50.0 µM 19.8% | [6]; [7] 1% | [6]; at 50.0 µM 4.5%

CC1CCCC(C(O)(C(=O)O)C2CCCC(C)C2)C1 (configuration not stated)
active: [1]; [8] 72% | [2]; [8] 81% | [3]; [8] 70% | [4]; [8] 98% | [5]; [8] 97% | [6]; [8] 79%
inactive: [1]; [7] 15% | [1]; at 50.0 µM 66.3% | [2]; [7] 29% | [2]; at 50.0 µM 43% | [3]; [7] 8% | [3]; at 50.0 µM 56.5% | [4]; [7] 68% | [4]; at 50.0 µM 33.2% | [5]; [7] 14% | [5]; at 50.0 µM 25.4% | [6]; [7] 15% | [6]; at 50.0 µM 69.7%

S=c1sc2nc(Cl)nc(Cl)c2s1
active: [1]; [7] 99% | [1]; [8] 99% | [1]; at 50.0 µM 87.1% | [2]; [7] 100% | [2]; [8] 99% | [2]; at 50.0 µM 88.3% | [3]; [7] 100% | [3]; [8] 99% | [3]; at 50.0 µM 89.5% | [4]; [7] 97% | [4]; [8] 99% | [4]; at 50.0 µM 89.5% | [5]; [7] 100% | [5]; [8] 100% | [5]; at 50.0 µM 87.4% | [6]; [7] 99% | [6]; [8] 98% | [6]; at 50.0 µM 89.3%

CN(C)/N=N/c1nc(Cc2ccccc2)[nH]c1C(N)=O
active: [1]; [7] 98% | [1]; [8] 98% | [1]; at 50.0 µM 98.5% | [2]; [8] 99% | [2]; at 50.0 µM 94.6% | [3]; [8] 99% | [3]; at 50.0 µM 99.2% | [4]; [8] 99% | [4]; at 50.0 µM 92.9% | [5]; [8] 99% | [5]; at 50.0 µM 96.5% | [6]; [7] 99% | [6]; [8] 99% | [6]; at 50.0 µM 98.8%
inactive: [2]; [7] 16% | [3]; [7] 38% | [4]; [7] 29% | [5]; [7] 67%

CCCCCCCCCCCCCCCCCCNC(=S)/N=C/c1c(O)cc(C)oc1=O
inactive: [1]; [7] 1% | [1]; [8] 15% | [1]; at 50.0 µM 16.1% | [2]; [7] 8% | [2]; [8] 38% | [2]; at 50.0 µM -13.7% | [3]; [7] -15% | [3]; [8] 8% | [3]; at 50.0 µM 57% | [4]; [7] 7% | [4]; [8] -13% | [4]; at 50.0 µM -30.1% | [5]; [7] -2% | [5]; [8] -8% | [5]; at 50.0 µM 18.9% | [6]; [7] 10% | [6]; [8] 29% | [6]; at 50.0 µM 15.9%

CC1CC(=O)OC(C(=O)c2ccccc2)N1c1ccc(C(F)(F)F)cc1N (configuration not stated)
active: [1]; at 50.0 µM 81.6% | [6]; at 50.0 µM 88.4%
inactive: [1]; [7] 4% | [1]; [8] 30% | [2]; [7] 11% | [2]; [8] 11% | [2]; at 50.0 µM 65% | [3]; [7] 8% | [3]; [8] 38% | [3]; at 50.0 µM 59.4% | [4]; [7] 0% | [4]; [8] 2% | [4]; at 50.0 µM 56.4% | [5]; [7] 2% | [5]; [8] 10% | [5]; at 50.0 µM 32.2% | [6]; [7] 3% | [6]; [8] 27%

[N-]=[N+]=NC1=CC(=O)c2cccc3cccc1c23
active: [1]; [8] 99% | [1]; at 50.0 µM 80.8% | [2]; [8] 99% | [2]; at 50.0 µM 86.5% | [3]; [8] 99% | [3]; at 50.0 µM 87.6% | [4]; [8] 98% | [4]; at 50.0 µM 80.1% | [5]; [8] 99% | [5]; at 50.0 µM 89% | [6]; [7] 72% | [6]; [8] 99% | [6]; at 50.0 µM 89.5%
inactive: [1]; [7] 45% | [2]; [7] 31% | [3]; [7] 65% | [4]; [7] 47% | [5]; [7] 32%

CN(C)CCOc1cc2c(c3ccccc13)-c1ccccc1C2O (configuration not stated)
inactive: [1]; [7] 30% | [2]; [7] 0% | [2]; [8] 45% | [2]; at 50.0 µM 26.8% | [3]; [7] 9% | [3]; [8] 69% | [3]; at 50.0 µM 67.8% | [4]; [7] 1% | [4]; [8] 31% | [4]; at 50.0 µM 38.1% | [5]; [7] 2% | [5]; [8] 34% | [5]; at 50.0 µM 34.5% | [6]; [7] 7%
active: [1]; [8] 96% | [1]; at 50.0 µM 98.3% | [6]; [8] 83% | [6]; at 50.0 µM 72.8%

CC(=O)Oc1cccc2c(OC(C)=O)cccc12
inactive: [1]; [7] -8% | [1]; at 50.0 µM 69.2% | [2]; [7] -19% | [2]; at 50.0 µM 39.8% | [3]; [7] -9% | [3]; [8] 53% | [4]; [7] -8% | [4]; [8] 34% | [4]; at 50.0 µM 26.9% | [5]; [7] -32% | [5]; at 50.0 µM 58.2% | [6]; [7] -6% | [6]; at 50.0 µM 65.6%
active: [1]; [8] 87% | [2]; [8] 91% | [3]; at 50.0 µM 70.8% | [5]; [8] 92% | [6]; [8] 89%

COc1ccccc1NC(=O)/C(=C/c1ccccc1)C(C)=O
inactive: [1]; [7] -1% | [1]; [8] 12% | [1]; at 50.0 µM 48.6% | [2]; [7] -2% | [2]; [8] -2% | [2]; at 50.0 µM -3.05% | [3]; [7] 11% | [3]; [8] 12% | [3]; at 50.0 µM 16.7% | [4]; [7] 1% | [4]; [8] 21% | [4]; at 50.0 µM 49.1% | [5]; [7] -2% | [5]; [8] 25% | [5]; at 50.0 µM -4.75% | [6]; [7] 3% | [6]; [8] 26% | [6]; at 50.0 µM 66.5%

N#CC#Cc1cccc(C#CC#N)c1
inactive: [3]; at 50.0 µM 50%
active: [1]; [7] 98% | [1]; [8] 98% | [1]; at 50.0 µM 98% | [2]; [7] 99% | [2]; [8] 99% | [2]; at 50.0 µM 98.9% | [3]; [7] 99% | [3]; [8] 99% | [4]; [7] 99% | [4]; [8] 98% | [4]; at 50.0 µM 98.8% | [5]; [7] 98% | [5]; [8] 98% | [5]; at 50.0 µM 98.9% | [6]; [7] 99% | [6]; [8] 98% | [6]; at 50.0 µM 99.2%

Reference: PubChem BioAssay (NCI)
